What all share (test): yeast three-hybrid, YBZ-1, SC-Leu-His + 0.5 mM 3-AT, 4 days
Common to all, as to settings: tags: N-Gal4 AD-HA kept; label: inside an RPR1-promoter hybrid RNA with tandem MS2 sites; ssRNA

In one experiment the target is PUM1 PUF domain R4-TPT (Homo sapiens, UniProt Q14671 828-1176, N971T;H972P;Q975T). Summed up: (§1)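 The interaction score is the log change in how often each variant appears, from input to selection. Frequencies came from PCR-amplified, Illumina-sequenced repeat regions of Pumilio-1 PUF domain libraries grown in strain YBZ-1 (LexA–MS2 coat fusion, HIS3 reporter) alongside matching RNA elements. Input plates were SC-Leu and selection plates were SC-Leu-His + 0.5 mM 3-AT, each for four days, and the log2 calculation used a pseudocount of 1 where a variant was absent.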

Another experiment concerns the target PUM1 PUF domain R4-GQR (Homo sapiens, UniProt Q14671 828-1176, N971G;H972Q;Q975R). Summed up:
as §1

Another experiment deals with PUM1 PUF domain R5-DFG (Homo sapiens, UniProt Q14671 828-1176, C1007D;R1008F;Q1011G). Summed up:
as §1

Another experiment deals with PUM1 PUF domain R5-GAR (Homo sapiens, UniProt Q14671 828-1176, C1007G;R1008A;Q1011R). Summed up:
as §1

For another experiment, the target named is PUM1 PUF domain R3-YCV (Homo sapiens, UniProt Q14671 828-1176, C935Y;R936C;Q939V). Summed up:
as §1

For another experiment, the target named is PUM1 PUF domain R4-YLL (Homo sapiens, UniProt Q14671 828-1176, N971Y;H972L;Q975L). Summed up:
as §1

The next experiment concerns the target PUM1 PUF domain R4-PWC (Homo sapiens, UniProt Q14671 828-1176, N971P;H972W;Q975C). The gist of the method: as §1
The next experiment concerns the target PUM1 PUF domain R8-KWL (Homo sapiens, UniProt Q14671 828-1176, N1122K;Y1123W;Q1126L). Summed up:
as §1

The next experiment deals with PUM1 PUF domain R3-DHS (Homo sapiens, UniProt Q14671 828-1176, C935D;R936H;Q939S). Summed up:
as §1

The next experiment addresses PUM1 PUF domain R8-RYT (Homo sapiens, UniProt Q14671 828-1176, N1122R;Q1126T). The gist of the method: as §1
The target in another experiment is PUM1 PUF domain R4-CGC (Homo sapiens, UniProt Q14671 828-1176, N971C;H972G;Q975C). The gist of the method: as §1
In the next experiment the target is T1, PUM1 PUF domain R6-AWS (Homo sapiens, UniProt Q14671 828-1176, N1043A;Y1044W;Q1047S).
T1 sequence: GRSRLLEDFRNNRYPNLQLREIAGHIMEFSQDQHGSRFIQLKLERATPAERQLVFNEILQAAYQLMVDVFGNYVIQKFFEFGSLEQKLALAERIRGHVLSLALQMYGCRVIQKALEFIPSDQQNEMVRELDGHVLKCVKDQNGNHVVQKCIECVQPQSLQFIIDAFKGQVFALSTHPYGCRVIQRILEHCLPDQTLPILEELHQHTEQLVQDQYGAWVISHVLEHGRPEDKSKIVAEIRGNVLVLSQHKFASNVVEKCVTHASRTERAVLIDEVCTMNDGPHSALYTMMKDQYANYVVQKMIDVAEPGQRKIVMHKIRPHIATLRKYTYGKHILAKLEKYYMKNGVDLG
Summed up: as §1

The target of the next experiment is PUM1 PUF domain R7-RRG (Homo sapiens, UniProt Q14671 828-1176, S1079R;N1080R;E1083G). Summed up: as §1
Another experiment concerns the target PUM1 PUF domain R8-TYN (Homo sapiens, UniProt Q14671 828-1176, N1122T;Q1126N). Summed up:
as §1

Another experiment concerns the target PUM1 PUF domain R7-LER (Homo sapiens, UniProt Q14671 828-1176, S1079L;N1080E;E1083R). Summed up: as §1
In the next experiment the target is PUM1 PUF domain R1-HRR (Homo sapiens, UniProt Q14671 828-1176, S863H;Q867R). The gist of the method: as §1
A further experiment addresses PUM1 PUF domain R1-NGR (Homo sapiens, UniProt Q14671 828-1176, S863N;R864G;Q867R). The gist of the method:
as §1

In another experiment the target is PUM1 PUF domain R1-SKS (Homo sapiens, UniProt Q14671 828-1176, R864K;Q867S). Summed up: as §1
A further experiment concerns the target PUM1 PUF domain R5-SNG (Homo sapiens, UniProt Q14671 828-1176, C1007S;R1008N;Q1011G). Summed up: as §1
For the next experiment, the target named is PUM1 PUF domain R2-TFG (Homo sapiens, UniProt Q14671 828-1176, N899T;Y900F;Q903G). Summed up:
as §1

Regarding “GGCUAGAACUAGUGGAUCCCCCGGCGCCCGGCGGCUCGAGCCCGGGUAAGUGUACAUAGUCUGCAUGCCGCCGGGCGCCAUGCCUGCAGGUCGACUCUAGAAAACAUG”, the binding signal in the experiment with PUM1 PUF domain R4-TPT is 3.15 log2 enrichment (interaction score); with PUM1 PUF domain R4-GQR it was 2.32 log2 enrichment (interaction score).
On to “GGCUAGAACUAGUGGAUCCCCCGGCGCCCGGCGGCUCGAGCCCGGGUAAGUGUCAAUAGUCUGCAUGCCGCCGGGCGCCAUGCCUGCAGGUCGACUCUAGAAAACAUG”, for which the binding signal in the experiment with PUM1 PUF domain R5-DFG is 2 log2 enrichment (interaction score); with PUM1 PUF domain R5-GAR it was 5.42 log2 enrichment (interaction score).
Regarding “GGCUAGAACUAGUGGAUCCCCCGGCGCCCGGCGGCUCGAGCCCGGGUAAGUGUAAGUAGUCUGCAUGCCGCCGGGCGCCAUGCCUGCAGGUCGACUCUAGAAAACAUG”, in the experiment with PUM1 PUF domain R3-YCV, the binding signal is 2.69 log2 enrichment (interaction score).
For “GGCUAGAACUAGUGGAUCCCCCGGCGCCCGGCGGCUCGAGCCCGGGUAAGUGUAAAUAGUCUGCAUGCCGCCGGGCGCCAUGCCUGCAGGUCGACUCUAGAAAACAUG”, the binding signal with PUM1 PUF domain R4-YLL was 4.38 log2 enrichment (interaction score); in the experiment with PUM1 PUF domain R4-PWC, 7.51 log2 enrichment (interaction score); in the experiment with PUM1 PUF domain R8-KWL, 5.16 log2 enrichment (interaction score); with PUM1 PUF domain R5-DFG, 3.79 log2 enrichment (interaction score); with PUM1 PUF domain R3-DHS, 3.1 log2 enrichment (interaction score); in the experiment with PUM1 PUF domain R5-GAR, 1.64 log2 enrichment (interaction score). Moreover, the binding signal in the experiment with PUM1 PUF domain R4-TPT was 2.59 log2 enrichment (interaction score); with PUM1 PUF domain R8-RYT, 2.86 log2 enrichment (interaction score); with PUM1 PUF domain R4-CGC it was 3.48 log2 enrichment (interaction score).
“GGCUAGAACUAGUGGAUCCCCCGGCGCCCGGCGGCUCGAGCCCGGGUAAGUGAAAAUAGUCUGCAUGCCGCCGGGCGCCAUGCCUGCAGGUCGACUCUAGAAAACAUG”: the binding signal with PUM1 PUF domain R6-AWS was 5.94 log2 enrichment (interaction score).
In the case of “GGCUAGAACUAGUGGAUCCCCCGGCGCCCGGCGGCUCGAGCCCGGGUAAGUCUAAAUAGUCUGCAUGCCGCCGGGCGCCAUGCCUGCAGGUCGACUCUAGAAAACAUG”, the binding signal in the experiment with PUM1 PUF domain R7-RRG is 3.12 log2 enrichment (interaction score).
For “GGCUAGAACUAGUGGAUCCCCCGGCGCCCGGCGGCUCGAGCCCGGGUAAGCGUAAAUAGUCUGCAUGCCGCCGGGCGCCAUGCCUGCAGGUCGACUCUAGAAAACAUG”, the binding signal in the experiment with PUM1 PUF domain R8-KWL was 5.91 log2 enrichment (interaction score); with PUM1 PUF domain R8-TYN, 2.62 log2 enrichment (interaction score).
For the sequence “GGCUAGAACUAGUGGAUCCCCCGGCGCCCGGCGGCUCGAGCCCGGGUAAGUUUAAAUAGUCUGCAUGCCGCCGGGCGCCAUGCCUGCAGGUCGACUCUAGAAAACAUG”, the values for the binding signal with PUM1 PUF domain R7-LER and with PUM1 PUF domain R7-RRG were 3.41 log2 enrichment (interaction score) and 4.6 log2 enrichment (interaction score), respectively.
Take “GGCUAGAACUAGUGGAUCCCCCGGCGCCCGGCGGCUCGAGCCCGGGUAAGUGUAAAUUGUCUGCAUGCCGCCGGGCGCCAUGCCUGCAGGUCGACUCUAGAAAACAUG”: the binding signal in the experiment with PUM1 PUF domain R1-HRR was 2.71 log2 enrichment (interaction score); with PUM1 PUF domain R1-NGR, 2.32 log2 enrichment (interaction score); with PUM1 PUF domain R1-SKS, 2.64 log2 enrichment (interaction score).
Consider “GGCUAGAACUAGUGGAUCCCCCGGCGCCCGGCGGCUCGAGCCCGGGUAAGUGUUAAUAGUCUGCAUGCCGCCGGGCGCCAUGCCUGCAGGUCGACUCUAGAAAACAUG”, for which the results for the binding signal in the experiment with PUM1 PUF domain R5-SNG, in the experiment with PUM1 PUF domain R5-DFG and with PUM1 PUF domain R5-GAR were 3.2 log2 enrichment (interaction score), 6.17 log2 enrichment (interaction score) and 2.98 log2 enrichment (interaction score), respectively.
For “GGCUAGAACUAGUGGAUCCCCCGGCGCCCGGCGGCUCGAGCCCGGGUAAGUGUAAAUCGUCUGCAUGCCGCCGGGCGCCAUGCCUGCAGGUCGACUCUAGAAAACAUG”, the binding signal is 2.84 log2 enrichment (interaction score) with PUM1 PUF domain R1-HRR, 4.09 log2 enrichment (interaction score) with PUM1 PUF domain R1-NGR and 1.17 log2 enrichment (interaction score) with PUM1 PUF domain R1-SKS.
On to “GGCUAGAACUAGUGGAUCCCCCGGCGCCCGGCGGCUCGAGCCCGGGUAAGUGUAAAAAGUCUGCAUGCCGCCGGGCGCCAUGCCUGCAGGUCGACUCUAGAAAACAUG”, for which the binding signal in the experiment with PUM1 PUF domain R2-TFG was 4.09 log2 enrichment (interaction score).

For the origin of these results see publication PMC8384837, “Expanding the binding specificity for RNA recognition by a PUF domain”.
